In PubChem BioAssay (Tox21):
Results filed as inconclusive are left out. Activity calls are given as the source filed them. Unless noted, calls come from the whole dose curve; as a rule, active = well fitted curve in the direction sought with a large enough effect in the repeat runs; inconclusive = weak or mixed curves; inactive = no such curve, though single readings can be large; an effect the other way counts as inactive or inconclusive.

What was measured:
[1] = qHTS assay to identify small molecule antagonists of the progesterone receptor (PR) signaling pathway - cell viability counter screen (AID 1346798); note: nearly all actives have a fitted effect of over 50% in size; note: potency is the fitted concentration of half-maximal effect; for activity change, negative = cytotoxicity: series mostly up to about 92 µM
Procedure, shortened: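 ATP content as viability readout: CellTiter-Glo luminescence, 30 min room temperature, in PR-UAS-bla HEK293T cells after 16 hr compound/R5020 treatment at 37C and 5% CO2.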

[2] = qHTS assay to identify small molecule agonists of the progesterone receptor (PR) signaling pathway - cell viability counter screen (AID 1346799; calls by dose curve; note: nearly all actives have a fitted effect of over 45% in size; note: potency is the fitted concentration of half-maximal effect)
Procedure, shortened: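 Cytotoxicity in PR-bla HEK293T cells: 16 h compound, 37C; CellTiter-Glo added post-FRET read; luminescence after 30 min RT.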

[3] = qHTS assay to identify small molecule antagonists of the TGF-beta/Smad signaling pathway - cell viability counter screen (AID 1346824); note: nearly all actives have a fitted effect of over 50% in size; note: potency is the fitted concentration of half-maximal effect
Procedure, shortened: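 SBE-bla HEK 293T cells, incubated overnight, then compound plus 0.25 ng/mL TGF-beta1 (stock added) for 5 hr at 37 C. Viability was read in the same wells by CellTiter-Glo luminescence after 30 min at room temperature.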

[4] = qHTS assay to identify small molecule agonists of the TGF-beta/Smad signaling pathway - cell viability counter screen (AID 1346829); note: nearly all actives have a fitted effect of over 45% in size; note: potency is the fitted concentration of half-maximal effect; for activity change, negative = cytotoxicity: top concentration of the series differs between compounds
Procedure, shortened: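 Luminescence from CellTiter-Glo, read after a 30 min room-temperature incubation, gives cell viability of SBE-bla HEK 293T cells treated 5 hr with compounds at 37 C.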

[5] = qHTS assay to identify small molecule agonists of the TGF-beta/Smad signaling pathway (AID 1346859; active = well fitted activation curve with a large enough effect in the signal ratio in the repeat runs, not every such curve was filed as active; the % refers to the signal ratio; note: series mostly up to about 77 µM)
Procedure, shortened: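 Stable Smad binding element-beta-lactamase HEK 293T cells; 5 hr compound exposure at 37 C under 5% CO2; 2 hr room-temperature substrate step; fluorescence excited at 405 nm, collected at 460 nm and 530 nm.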

[6] = Human pregnane X receptor (PXR) small molecule agonists, qHTS cell viability counter screen (AID 1346977); note: nearly all actives have a fitted effect of over 50% in size; note: potency is the fitted concentration of half-maximal effect
Procedure, shortened: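 Readout is CellTiter-Fluor fluorescence from PXR-Luc HepG2 cells. Plated cells rested 5hr, then were treated with compounds for 24hr at 37C and 5% CO2, with reagent present during the last hour.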

[7] = Caspase-3/7 induction in HepG2 cells by small molecules, qHTS assay (AID 1346978); note: nearly all actives have a fitted effect of over 15% in size; note: potency is the fitted concentration of half-maximal effect
Procedure, shortened: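 Wild-type HepG2 cells, 2,000/well, settled 5 hr at 37 C and 5% CO2, then compound-treated for 17 hr; caspase-3/7 activity read by luminescent Caspase-Glo 3/7 after 30 min at room temperature.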

[8] = Caspase-3/7 induction in CHO-K1 cells by small molecules, qHTS cell viability counter screen (AID 1346979); note: nearly all actives have a fitted effect of over 35% in size; note: potency is the fitted concentration of half-maximal effect
Procedure, shortened: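 To flag cytotoxic compounds, treated CHO-K1 wild-type cells were given CellTiter-Fluor at 16hr and read fluorescently after 1hr at 37C; the caspase-3/7 luminescence was measured in these same wells.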

[9] = target: Thyrotropin-releasing hormone receptor (Homo sapiens) (UniProt P34981); test: qHTS assay to identify small molecule agonists of the thyrotropin-releasing hormone receptor (TRHR) signaling pathway (AID 1346891; calls by dose curve;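 note: HEK293 cells expressing TRHR with calcium dye readout; series mostly up to about 58 µM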)
Procedure, shortened: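 In 1536-format, 1500 TRHR-Hek293 cells per well grew 18 h, took up calcium dye for 2 h at 37 °C, received compound, and were read kinetically; 15-point titrations, triplicates.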

[10] = target: Thyrotropin-releasing hormone receptor (Homo sapiens) (UniProt P34981); test: qHTS assay to identify small molecule antagonists of the thyrotropin-releasing hormone receptor (TRHR) signaling pathway (AID 1346877; active = well fitted inhibition curve with a large enough effect in the repeat runs, not every such curve was filed as active; note: series mostly up to about 51 µM)
Procedure, shortened: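 Human TRHR in HEK293 cells; inhibition of the intracellular calcium rise triggered by 1 nM TRH was followed by fluorescence over 3 min. Compounds were run at 15 concentrations, three replicates each.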
% is set by controls: 0 for no effect and ±100 for the full control effect.

Chain of Thyrotropin-releasing hormone receptor (Homo sapiens) (P34981 whole entry, looked up): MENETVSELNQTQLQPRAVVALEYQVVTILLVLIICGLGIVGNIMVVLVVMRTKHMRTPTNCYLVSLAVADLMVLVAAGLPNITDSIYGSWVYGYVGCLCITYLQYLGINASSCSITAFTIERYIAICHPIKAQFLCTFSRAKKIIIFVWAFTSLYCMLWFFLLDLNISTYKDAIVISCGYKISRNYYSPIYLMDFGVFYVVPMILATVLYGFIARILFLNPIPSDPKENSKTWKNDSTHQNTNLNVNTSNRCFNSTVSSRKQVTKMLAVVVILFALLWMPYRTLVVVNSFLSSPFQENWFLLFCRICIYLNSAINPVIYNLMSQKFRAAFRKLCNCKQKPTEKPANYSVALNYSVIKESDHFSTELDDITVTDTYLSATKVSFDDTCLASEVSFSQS

C=CC(=O)OCC(Br)CBr (centres undefined)
inactive: Potency [1] | Potency [2] | Potency [3] | Potency [4] | outcome [5] | Potency [6] | Potency [7]

CC(C)C(=O)C(C)C
inactive: Potency [1] | Potency [2] | Potency [3] | Potency [4] | outcome [5] | Potency [6] | Potency [8]

Nc1cccnc1N
inactive: Potency [1] | Potency [2] | Potency [3] | Potency [4] | outcome [5] | Potency [6] | Potency [7]

C/C(=C\c1ccc(C(=O)O)cc1)c1ccc2c(c1)C(C)(C)CCC2(C)C
inactive: Potency [1] | Potency [2] | Potency [3] | Potency [4] | outcome [5] | Potency [9] | Potency [6] | Potency [7]

C=C(C)C1CCC(C)CC1O (centres undefined)
inactive: Potency [1] | Potency [2] | Potency [3] | Potency [4] | outcome [5] | Potency [6] | Potency [8]

Clc1ccc2c(Cl)ccnc2c1
inactive: Potency [1] | Potency [2] | Potency [3] | Potency [4] | outcome [5] | Potency [6] | Potency [7] | Potency [8]

O=C(CCCCCCCCc1cccnc1)N1CCC(C=C(c2ccccc2)c2ccccc2)CC1
active: Potency [1] 30.6 µM | Potency [2] 30.6 µM | Potency [3] 54.9 µM | Potency [4] 54.9 µM
inactive: Potency [10] | Potency [9] | Potency [7]

CN(C/C=C/c1ccccc1)Cc1cccc2ccccc12
inactive: Potency [1] | Potency [2] | Potency [3] | outcome [5] | Potency [10] | Potency [9] | Potency [6] | Potency [8]

CCCCC/C=C\C=C\C(=O)OCC
inactive: Potency [1] | Potency [2] | Potency [3] | Potency [4] | outcome [5] | Potency [10] | Potency [9]
active: Potency [8] 63.7 µM

Nc1cc([N+](=O)[O-])cc(Cl)c1O
inactive: Potency [1] | Potency [2] | Potency [3] | Potency [4] | outcome [5] | Potency [10] | Potency [9] | Potency [7]

c1ccc2c(c1)-c1ccc3ccc4cccc5cc-2c1c3c45
inactive: Potency [1] | Potency [2] | Potency [3] | Potency [4] | Potency [10] | Potency [9] | Potency [6] | Potency [7]

O=C(Cl)c1ccc(Cl)cc1Cl
inactive: Potency [1] | Potency [2] | Potency [3] | Potency [4] | outcome [5] | Potency [10] | Potency [6]

CCc1cccc(C)c1N(C(=O)CS(=O)(=O)O)C(C)COC (centres undefined)
inactive: Potency [1] | Potency [2] | Potency [3] | Potency [4] | outcome [5] | Potency [10] | Potency [9] | Potency [6] | Potency [8]

Nc1c(Br)cc([N+](=O)[O-])cc1Br
inactive: Potency [1] | Potency [2] | Potency [3] | Potency [4] | outcome [5] | Potency [6] | Potency [7] | Potency [8]

CCCCCCCCCCCCCCCCC(C(=O)O)C(O)(CC(=O)O)C(=O)O (centres undefined)
inactive: Potency [1] | Potency [2] | Potency [3] | Potency [4] | outcome [5] | Potency [10] | Potency [9] | Potency [6] | Potency [7] | Potency [8]

CCOc1nc(F)cc2nc(S(=O)(=O)Nc3c(Cl)cccc3C(=O)OC)nn12
inactive: Potency [1] | Potency [2] | Potency [3] | Potency [4] | outcome [5] | Potency [10] | Potency [9] | Potency [6] | Potency [7] | Potency [8]

Nc1cc([N+](=O)[O-])ccc1Cl
inactive: Potency [1] | Potency [2] | Potency [3] | Potency [4] | outcome [5] | Potency [6] | Potency [7]

CC(C)(C)c1ccc(OC2CCCCC2O)cc1 (centres undefined)
inactive: Potency [1] | Potency [2] | Potency [3] | Potency [4] | outcome [5] | Potency [10] | Potency [6]
active: Potency [8] 61.1 µM

CC(C)=CCC[C@H](C)CC=O
inactive: Potency [1] | Potency [2] | Potency [3] | Potency [4] | outcome [5] | Potency [6] | Potency [7] | Potency [8]

COc1cc(C(C)C)ccc1C
inactive: activity change, negative = cytotoxicity [1] -15.7% [at 18.9 µM] | activity change, negative = cytotoxicity [2] -8.49% [at 19 µM] | viability change, negative = cytotoxic [3] -0.209% [at 15.8 µM] | activity change, negative = cytotoxicity [4] 6.13% [at 15.8 µM] | activation [5] 5.38% [at 15.8 µM] | activity, negative = inhibition [10] -0.302% [at 10.5 µM] | activation [9] 0.0321% [at 11.8 µM] | activity change, negative = cytotoxicity [6] 1.46% [at 19 µM] | caspase activation [7] 0.0291% [at 19 µM] | activity change, negative = cytotoxicity [8] -7.98% [at 19 µM]

Cc1cc(C)c(O)c(C(C)(C)C)c1
inactive: Potency [1] | Potency [2] | Potency [3] | Potency [4] | outcome [5] | Potency [6]

[Cl][Sc]([Cl])[Cl]
inactive: Potency [1] | Potency [2] | Potency [3] | Potency [4] | outcome [5] | Potency [6] | Potency [7] | Potency [8]

C=CC(C)(C)O
inactive: Potency [1] | Potency [2] | Potency [3] | Potency [4] | outcome [5] | Potency [6] | Potency [7] | Potency [8]

N#CCCOCCC#N
inactive: Potency [1] | Potency [2] | Potency [3] | Potency [4] | outcome [5] | Potency [10] | Potency [9] | Potency [6] | Potency [8]

C1CCSC1
inactive: Potency [1] | Potency [2] | Potency [3] | Potency [4] | outcome [5] | Potency [6] | Potency [7] | Potency [8]

CCCCCc1ccc(O)cc1
inactive: Potency [1] | Potency [2] | Potency [3] | Potency [4] | outcome [5] | Potency [6]

CC(=O)[C@]1(O)Cc2c(O)c3c(c(O)c2[C@@H](O[C@H]2C[C@H](N)[C@H](O)[C@H](C)O2)C1)C(=O)c1ccccc1C3=O
active: Potency [2] 1.33 µM | Potency [6] 2.66 µM | Potency [7] 2.11 µM | Potency [8] 11.9 µM
inactive: Potency [1] | Potency [3] | outcome [5] | Potency [10] | Potency [9]
